miR-122 inh – miR-122 suppressors via Renilla sensor increase, primary screen, cell-based, Huh7 psiCHECK-miR122, Renilla luciferase, single point; 48 h; actives 0.14% (n = 340,000); activation, % at 12.5 µM;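 active = mean activation of 30% or more, with every replicate also reaching 30%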;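 note: higher luciferase signal means stronger suppression of miR-122 activity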
A number is an active result; – = inactive. The sample as a whole holds a higher share of hits than the screen did.

SMILES	miR-122 inh
CO[C@H]1CN(C)C(=O)c2ccc(NC(=O)c3ccccc3)cc2OC[C@@H](C)N(C)C[C@H]1C	–
Cc1ccc(S(=O)(=O)N(C)C[C@@H]2Oc3cc(C#CC4CCCC4)ccc3S(=O)(=O)N([C@@H](C)CO)C[C@@H]2C)cc1	–
C[C@H](CO)N1C[C@H](C)[C@@H](CN(C)C(=O)Nc2ccccc2F)Oc2ncc(-c3cccc(F)c3)cc2C1=O	–
Cc1ccccc1NC(=O)Nc1ccc2c(c1)C(=O)N(C)[C@@H]1CC[C@H](CC(=O)NCC3CC3)O[C@@H]1CO2	47
CCS(=O)(=O)Nc1ccc2c(c1)C(=O)N(C)C[C@@H](OC)[C@@H](C)CN[C@@H](C)CO2	–
C[C@H]1CN([C@@H](C)CO)C(=O)c2cc(C#CC(C)(C)O)cnc2O[C@H]1CN(C)Cc1cncnc1	–
CCC(=O)Nc1ccc2c(c1)OC[C@@H](C)N(C(=O)c1ccccc1F)C[C@H](C)[C@H](OC)CN(C)C2=O	–
Cc1c(NC(=O)NC2CCCCC2)cccc1[N+](=O)[O-]	–
Nc1cccc2nc3ccccc3cc12	50.8
COCC(=O)N1[C@H](CO)[C@H](c2ccccc2)[C@@H]1CNC(=O)c1ccccn1	–
C[C@@H]1CN([C@H](C)CO)C(=O)c2cc(C#CC3(O)CCCC3)cnc2O[C@@H]1CN(C)C(=O)Cc1ccccc1	–
C/C=C/c1cnc2c(c1)C(=O)N([C@@H](C)CO)C[C@H](C)[C@@H](CN(C)C(=O)c1cccnc1)O2	–
Cc1cc(C(=O)Nc2cccc3c2O[C@H](CN(C)Cc2ccc(C(F)(F)F)cc2)[C@@H](C)CN([C@H](C)CO)C3=O)n(C)n1	–
O=S(=O)(Nc1nccs1)c1ccc(NS(=O)(=O)c2cccs2)cc1	39
O=C(OCc1ccccc1Cl)c1ccccc1C(=O)c1ccccc1	–
c1cnc(N2CCN(Cc3c[nH]c4ccccc34)CC2)nc1	38
Cc1ccc(S(=O)(=O)N(C)C[C@@H]2Oc3ncc(C#CCC(C)C)cc3C(=O)N([C@H](C)CO)C[C@@H]2C)cc1	–
C[C@H]1CN([C@@H](C)CO)S(=O)(=O)c2ccc(C#Cc3cccnc3)cc2O[C@@H]1CN(C)C(=O)C1CC1	–
CN(C)CCNc1ncnc2c1sc1nc(-c3ccccc3)c3c(c12)CCCC3	34.6
C[C@H](CO)N1C[C@H](C)[C@@H](CN(C)C(=O)C2CCOCC2)Oc2cc(-c3ccc(F)cc3)ccc2S1(=O)=O	–
COc1cccc(NC(=O)N(C)C[C@@H]2Oc3cc(C#Cc4ccccc4)ccc3S(=O)(=O)N([C@H](C)CO)C[C@@H]2C)c1	–
C[C@@H]1CN([C@H](C)CO)C(=O)c2cc(-c3cccc(F)c3)cnc2O[C@H]1CN(C)C(=O)c1cccc(F)c1	–
C[C@H](CO)N1C[C@H](C)[C@@H](CN(C)Cc2ccc3c(c2)OCO3)Oc2ncc(Br)cc2C1=O	–
C[C@H]1CN([C@@H](C)CO)C(=O)c2cc(/C=C/c3ccccc3)cnc2O[C@H]1CN(C)C(=O)c1cccnc1	–
O=C(C1CCCCC1)N1[C@H](CO)[C@@H]2c3ccccc3N(S(=O)(=O)c3ccccc3)C[C@@H]21	–
SMILES	miR-122 inh
Cc1noc(C)c1S(=O)(=O)N(C)C[C@@H]1Oc2c(NC(=O)C3CCCCC3)cccc2C(=O)N([C@H](C)CO)C[C@@H]1C	–
COc1ccccc1CNC(=O)C[C@H]1CC[C@H]2[C@@H](COc3ccc(NS(=O)(=O)c4ccc(C)cc4)cc3C(=O)N2C)O1	–
CCC(=O)N1[C@H](CN(C(C)C)S(C)(=O)=O)[C@@H](c2ccccc2)[C@@H]1CO	91.7
CCNC(=O)C[C@H]1CC[C@@H]2[C@@H](COc3ccc(NC(=O)c4cccc(C(F)(F)F)c4)cc3C(=O)N2C)O1	53
COc1cccc(-c2cnc3c(c2)C(=O)N([C@H](C)CO)C[C@@H](C)[C@H](CN(C)Cc2cccnc2)O3)c1	–
CCCCN(CCCC)C(=O)CN(C)S(=O)(=O)c1ccc2c(c1)n(C)c(=O)c(=O)n2C	50.4
CCC(=O)Nc1ccc2c(c1)OC[C@@H](C)N(C(=O)c1ccncc1)C[C@H](C)[C@H](OC)CN(C)C2=O	–
CCC(=O)Nc1ccc2c(c1)OC[C@H](C)N(C(=O)CN1CCOCC1)C[C@H](C)[C@H](OC)CN(C)C2=O	–
CN(C(=O)C12CC3CC(CC(C3)C1)C2)C1CCS(=O)(=O)C1 (stereo not drawn)	36
C[C@H]1CN([C@@H](C)CO)S(=O)(=O)c2ccc(C#Cc3ccccc3F)cc2O[C@@H]1CN(C)C(=O)Cc1ccccc1	–
CCCN1C[C@H](C)[C@H](OC)CN(C)C(=O)c2ccc(NS(C)(=O)=O)cc2OC[C@@H]1C	–
CCC(=O)N(C)C[C@H]1Oc2cc(C#C[C@H](C)O)ccc2S(=O)(=O)N([C@H](C)CO)C[C@@H]1C	–
C[C@@H]1CN([C@H](C)CO)C(=O)c2cc(C#C[C@@H](C)O)cnc2O[C@@H]1CN(C)C(=O)CN(C)C	–
CC(C)CC#Cc1ccc2c(c1)O[C@@H](CN(C)C(=O)c1ccccc1)[C@@H](C)CN([C@@H](C)CO)S2(=O)=O	–
CCCNC(=O)N(C)C[C@H]1Oc2cc(-c3ccccc3)ccc2S(=O)(=O)N([C@@H](C)CO)C[C@@H]1C	–
COc1cccc(C(=O)Nc2cc([N+](=O)[O-])ccc2N2CCN(C)CC2)c1	–
O=S(=O)(c1ccc(F)cc1)N1C[C@H]2[C@@H](c3ccccc31)[C@@H](CO)N2Cc1ccc2c(c1)OCO2	–
COc1ccccc1-[n+]1c(C)cc(/C=C2\Sc3ccccc3N2C)cc1C	69
C[C@@H]1CN([C@@H](C)CO)C(=O)c2cc(C#CCC3CCCC3)cnc2O[C@H]1CN(C)C(=O)CC1CC1	–
C[C@H](CO)N1C[C@H](C)[C@H](CN(C)CC2CCOCC2)Oc2ncc(C#Cc3ccccn3)cc2C1=O	–
Cc1noc(C)c1S(=O)(=O)N(C)C[C@@H]1Oc2c(NC(=O)c3cnccn3)cccc2C(=O)N([C@@H](C)CO)C[C@@H]1C	–
C[C@@H]1CN([C@@H](C)CO)C(=O)c2cc(-c3ccncc3)cnc2O[C@H]1CN(C)C(=O)c1ccccc1F	–
Cc1ccc(-c2cnc3c(c2)C(=O)N([C@H](C)CO)C[C@@H](C)[C@@H](CN(C)C(=O)c2ccncc2)O3)cc1	–
C[C@H]1CN([C@@H](C)CO)C(=O)c2cc(-c3ccc(F)cc3)cnc2O[C@@H]1CN(C)C(=O)c1cccnc1	–
C[C@@H]1CN([C@H](C)CO)C(=O)c2cc(-c3cccc(F)c3)cnc2O[C@H]1CN(C)C(=O)c1ccccn1	–
SMILES	miR-122 inh
CO[C@H]1CN(C)C(=O)c2ccc(NC(=O)c3ccccc3)cc2OC[C@H](C)N(C)C[C@@H]1C	–
C[C@@H]1CN([C@H](C)CO)C(=O)c2cc(C#CC3(O)CCCC3)cnc2O[C@H]1CN(C)C(=O)CN(C)C	–
Cc1cc(C(=O)Nc2ccc3c(c2)C(=O)N(C)[C@H]2CC[C@H](CC(=O)N[C@@H](C)c4ccccc4)O[C@H]2CO3)no1	50
COc1ccc(-c2cnc3c(c2)C(=O)N([C@H](C)CO)C[C@@H](C)[C@H](CN(C)C(=O)Cc2ccccc2)O3)cc1	–
C[C@H](CO)N1C[C@H](C)[C@H](CN(C)C(=O)c2ccc(F)cc2)Oc2ncc(C3=CCCCC3)cc2C1=O	–
CCCNC(=O)C[C@@H]1CC[C@H]2[C@H](COc3ccc(NC(=O)Cc4cccs4)cc3C(=O)N2C)O1	–

Screens as filed in PubChem.
